Data reported in PubChem BioAssay (NCI).
This is part of a sample that, as a whole, favours compounds with a hit. Of some 83,000 tested, about 20% had one in any assay.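 Step 1: grow cells in 96-well plates. Step 2: add test compound at a single concentration. Step 3: incubate 48 h. Step 4: record percent growth.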 Activity calls are given as the source filed them. The calls were made as follows: active = growth percent below 10; inactive = the rest.

Tested on: SK-MEL-5 melanoma
Assay: NCI-60 one-dose screen, 48 h (100 = growth as untreated, 0 = no growth, -100 = all killed)
Conditions: 10 µM unless noted

With `C=C1C(=O)O[C@H]2[C@H]1CC/C(COC(=O)c1cn(C)c3ccccc13)=C\CC[C@@]1(C)O[C@@H]21` as the molecule, how does the growth read?
The growth was 4.24% (active).

`CCOCCc1c(O)nc(SC)[nH]c1=O` was tested. Which growth did it give?
The growth was 103% (inactive).

Which growth does the source give for `COc1ccccc1N1CCN(CCCOc2ccc(C(=O)/C=C3/C(=O)Nc4ccccc43)cc2)CC1` here?
The growth was -36.1% (active).

Which growth does the source give for `O=C(CCl)N1CCCc2ccccc21` here?
The growth was 95.7% (inactive).

`C#C[C@@]1(O)[C@@H](CO)O[C@@H](n2cc(Br)c3c(N)ncnc32)[C@@H]1O` was tested. Which growth did it give?
Its growth is 4.89% (active).

`COc1ccc(C(=O)c2cc(F)c(F)c(OC)c2F)cc1OC(=O)CCl` was tested. Which growth did it give?
Its growth is 29% (inactive).

With `Cc1ccccc1NC(=O)c1sc2nc(C)c(C(C)O)cc2c1N` (configuration not stated) as the molecule, how does the growth read?
Its growth is 31.4% (inactive).

For `OCCNc1nc(NCCO)nc(Nc2ccc(C3=NN(c4cc(Cl)cc(Cl)c4)C(c4ccc(Cl)cc4)C3)cc2)n1` (configuration not stated), which growth is on record?
The growth was 24.9% (inactive).

Which growth does the source give for `COc1ccc(NC(=O)c2sc3nc(C)c(C(C)=O)cc3c2N)cc1` here?
The growth was 93.8% (inactive).

For `Cc1ccc(-c2nc(C#N)c(S(=O)(=O)N(C)CCO)o2)cc1`, which growth is on record?
The growth was 71.4% (inactive).

For `O=C(CSC(=S)N1CCCCC1)Nc1ccccc1`, which growth is on record?
Its growth is 97.5% (inactive).

With `COc1cc2c(cc1OC)C(Sc1ccc(Cl)cc1)c1c(nc(N)c(C#N)c1N)O2` (configuration not stated) as the molecule, how does the growth read?
Its growth is 12.5% (inactive).

`COC(=O)c1cncc(C(=O)Nc2ccc(-n3cnc4ccccc43)cc2)c1` was tested. Which growth did it give?
Its growth is 93.9% (inactive).

How did the growth turn out when `O=C(/C(=C/c1ccc([N+](=O)[O-])cc1)SCc1ccc(Cl)cc1)c1ccc(F)cc1` was run?
The growth was 69.9% (inactive).

With `CCOC(=O)c1c(-c2ccc(O)cc2)c(C#N)c2c(C#N)c(N)nn2c1N` as the molecule, how does the growth read?
Its growth is 52.9% (inactive).

Which growth does the source give for `COc1cc(C2=NN(C(C)=O)C(c3cccc(Nc4ccnc5cc(C(F)(F)F)ccc45)c3)C2)cc(OC)c1OC` (configuration not stated) here?
Its growth is 27.8% (inactive).

`CC(=O)OC[C@]12CC[C@@H](c3cn(Cc4ccc(Cn5cc([C@@H]6CC[C@]7(COC(C)=O)CC[C@]8(C)[C@H](CC[C@@H]9[C@@]%10(C)CC[C@H](OC(C)=O)C(C)(C)[C@@H]%10CC[C@]98C)[C@@H]67)nn5)cc4)nn3)[C@@H]1[C@H]1CC[C@@H]3[C@@]4(C)CC[C@H](OC(C)=O)C(C)(C)[C@@H]4CC[C@@]3(C)[C@]1(C)CC2` was tested. Which growth did it give?
Its growth is 105% (inactive).

Which growth does the source give for `COc1ccc(/C=C/C(=O)Nc2ncnc3nc[nH]c23)cc1` here?
Its growth is 94.8% (inactive).

How did the growth turn out when `COC(=O)c1ccc2c(c1)NC(=O)[C@@H]1CCCN21` was run?
Its growth is 96.8% (inactive).

For `COc1cc(NC(=O)COc2cc(C)nc3ccc(OC)cc23)cc(OC)c1`, which growth is on record?
Its growth is 76% (inactive).

`CCOC(=O)c1ccc(Nc2ncnc3ccc(NC(=O)c4ccccc4)cc23)cc1` was tested. Which growth did it give?
Its growth is 84.6% (inactive).

With `CCN(CC)CC#CCOC(=O)[C@]1(C)CCC[C@]2(C)[C@H]3C[C@H]4C(C(C)C)=C[C@]3(CC[C@H]21)[C@@H]1C(=O)CCC(=O)[C@@H]14` as the molecule, how does the growth read?
Its growth is 58.8% (inactive).

For `N#Cc1c(-c2ccc(F)cc2)nc(N/N=C/c2c[nH]c3ccccc23)nc1N1CCOCC1`, which growth is on record?
The growth was 37.1% (inactive).

Which growth does the source give for `CN1CCN(CC#CCOC(=O)CNC(=O)[C@]23CCC(C)(C)C[C@H]2C2=CC[C@@H]4[C@@]5(C)CC[C@H](O)C(C)(C)[C@@H]5CC[C@@]4(C)[C@]2(C)CC3)CC1` here?
Its growth is 88.6% (inactive).

How did the growth turn out when `Nc1c(C(=O)Nc2cccc3ccccc23)sc2nc3c(cc12)COCC3` was run?
Its growth is 31% (inactive).

`C#CCOC(=O)[C@]1(C)CCC[C@]2(C)[C@H]3C[C@H]4C(C(C)C)=C[C@]3(CC[C@H]21)[C@@H]1C(=O)CCC(=O)[C@@H]14` was tested. Which growth did it give?
Its growth is 85.5% (inactive).

`COC(=O)c1nc(-c2ccccc2)oc1S(=O)(=O)n1nc(-c2ccccc2)cc1N` was tested. Which growth did it give?
Its growth is 94.7% (inactive).

How did the growth turn out when `Cn1c2ccccc2c2c(OC(=O)c3ccccc3)c3c(nc21)-c1ccccc1C3` was run?
Its growth is 96.6% (inactive).

`COc1ccc(-c2cc(-c3nnc(SCC(=O)Nc4ccc(/C(C)=N\O)cc4)o3)c3ccccc3n2)cc1` was tested. Which growth did it give?
The growth was 99.2% (inactive).

How did the growth turn out when `COc1ccc(C2CC(c3ccc(OC)cc3O)=NN2c2ccc(S(N)(=O)=O)cc2)cc1` (configuration not stated) was run?
Its growth is 49% (inactive).

With `CC(=O)c1ccc(NC(=O)CSc2nnc(-c3cc(-c4ccc(Cl)cc4)nc4ccccc34)o2)cc1` as the molecule, how does the growth read?
Its growth is 90.5% (inactive).

`CCOC(=O)c1c(C)nc2c(c1N)/C(=C/c1cccs1)C(=O)N2Cc1ccccc1` was tested. Which growth did it give?
The growth was 83.8% (inactive).

Which growth does the source give for `CN(C)[C@@H]1C(=O)C(C(N)=O)=C(O)[C@@]2(O)C(=O)C3=C(O)c4c(O)cc(CN5CCc6ccccc6C5)c(Cl)c4C[C@H]3C[C@@H]12` here?
The growth was -94.2% (active).

How did the growth turn out when `O=C1CC23OC(C(O)c4ccccc4N12)C1C(c2ccccc2)=NOC13` (configuration not stated) was run?
The growth was 31.7% (inactive).

`N#Cc1nc(-c2ccccc2)oc1S(=O)(=O)NCC(c1ccc(Cl)cc1)N1CCCCC1` (configuration not stated) was tested. Which growth did it give?
Its growth is 73.8% (inactive).

Which growth does the source give for `C#C[C@@]1(O)[C@@H](CO)O[C@@H](n2cc(Cl)c3c(N)ncnc32)[C@@H]1O` here?
The growth was -61% (active).

For `COc1ccc(-n2cc(COc3ccc4c5ccnc(C)c5n(CC(C)C)c4c3)nn2)cc1`, which growth is on record?
The growth was 58.2% (inactive).
